Measured values taken from PubChem BioAssay (NCATS).
Records with an inconclusive call do not appear. Entries that show only a call come without a potency. Active and inactive are the calls of the source. Calls follow the shape of the dose curve; as a rule, active = well fitted cell-killing curve with a large enough effect; inconclusive = small, poorly fitted or top-dose-only effect, or effect the other way; inactive = flat fitted curve, though single readings scatter.

system: PA-1; assay: Primary qHTS to identify gynecologic anti-cancer compounds using libraries of approved drugs and bioactive compounds (AID 1345084); conditions: Gynecologic cancer cell panel viability, ATPlite luminescence, 48 h; series mostly up to 57.5 µM; also: nearly all actives have a fitted effect of over 55% in size
Procedure, shortened: (§1)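 Luminescence from the ATPlite ATP-monitoring reagent indicates viable cell number; lower signal means cytotoxicity. Cells received compound 16 h after seeding and were exposed for 48 h across five concentrations.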
Potency is read from the fitted curve at half-maximal effect.

Q: How did the Potency turn out when `C/C1=C\CCC2=CC(OC2=O)C(C)(C)/C=C/C1=O` (stereo unspecified) was run?
A: 31.6 µM (active)

Q: Which Potency does the source give for `C[C@H](Oc1cc(-n2cnc3ccc(CN4CCN(C)CC4)cc32)sc1C(N)=O)c1ccccc1C(F)(F)F` here?
A: 11.2 µM (active)

Q: With `COc1ccc(CCCN2CCC(COC(c3ccccc3)c3ccccc3)CC2)cc1` as the compound, how does the Potency read?
A: inactive

Q: Which Potency does the source give for `COc1cc(F)c(F)c(Nc2ccc(I)cc2F)c1NS(=O)(=O)C1(CC(O)CO)CC1` (stereo unspecified) here?
A: inactive

system: Tov-21-G; assay: as above; conditions: Gynecologic cancer cell panel viability, ATPlite luminescence, 48 h; series mostly up to 57.5 µM
Procedure, shortened: as §1

Q: Which Potency does the source give for `COc1cccc(-c2cc(F)ccc2C2Cc3nc(N)nc(C)c3C(=O)N2)n1` (stereo unspecified) here?
A: 0.282 µM (active)

Q: How did the Potency turn out when `CN1CCC(c2cn(C)c3ccc(OS(=O)(=O)c4c(F)cccc4F)cc23)CC1` was run?
A: inactive

Q: With `CCN1C(C)(C)CC(Oc2ccc(C(=O)Nc3ccc(NC(=O)Nc4cc(C(C)(C)C)on4)cc3)nc2)CC1(C)C` as the compound, how does the Potency read?
A: inactive

Q: Which Potency does the source give for `CC(=O)OC(C)(C)/C=C/C(=O)C(C)(O)C1C(O)CC2(C)C3CC=C(C(C)(C)C(=O)O)C(CC(=O)O)C3(C)C(=O)CC12C` (stereo unspecified) here?
A: inactive

Q: With `CC(=O)NC(C)c1cnc(-c2cnc(Oc3ccc(OC(C)C)cc3)s2)s1` (stereo unspecified) as the compound, how does the Potency read?
A: inactive

Q: For `COc1cc(C[C@H]2C(=O)OC[C@@H]2Cc2ccc(OC)c(OC)c2)ccc1O`, which Potency is on record?
A: inactive

Q: How did the Potency turn out when `COc1cc(/C=C/C(=O)NCCn2c(C(F)(F)F)cc3ccccc32)cc(OC)c1OC` was run?
A: inactive

Q: How did the Potency turn out when `CN(C)CCn1cc(-c2ccc(F)cc2)c(-n2cccc2)n1` was run?
A: inactive

Q: How did the Potency turn out when `NC(N)=NC(=O)c1cnn(-c2cccc3ncccc23)c1C1CC1` was run?
A: inactive

Q: Which Potency does the source give for `COc1ccc(C2(N(C)C(=O)c3ccc(NC(=O)c4ccco4)cc3)CCOCC2)cc1` here?
A: inactive

Q: How did the Potency turn out when `CC(=O)C=C=C1C(C)(C)CC(O)CC1(C)O[C@@H]1O[C@H](CO[C@H]2OC[C@](O)(CO)[C@H]2O)[C@@H](O)[C@H](O)[C@H]1O` (stereo partly specified) was run?
A: inactive

Q: For `CCOC(=O)C1(CCOc2ccccc2)CCN(Cc2ccc(O)c(Cl)c2)CC1`, which Potency is on record?
A: inactive

system: Tov112D; assay: as above; conditions: Gynecologic cancer cell panel viability, ATPlite luminescence, 48 h; series mostly up to 57.5 µM
Procedure, shortened: as §1

Q: Which Potency does the source give for `COc1cc2c(cc1OC)CN(C(=O)/C=C/c1c(-c3ccccc3)n(C)c3ncccc13)CC2` here?
A: inactive

Q: `CN1CCC(c2cn(C)c3ccc(OS(=O)(=O)c4c(F)cccc4F)cc23)CC1` was tested. Which Potency did it give?
A: inactive

Q: How did the Potency turn out when `C=C1CO[C@@]2(O[C@H]3CC4C5CC=C6C[C@@H](O)C[C@@H](O[C@@H]7OC[C@H](O)[C@H](O[C@@H]8OC[C@@H](O)[C@H](O)[C@H]8O)[C@H]7O[C@@H]7O[C@@H](C)[C@H](OC(C)=O)[C@@H](OC(C)=O)[C@H]7OC(C)=O)[C@]6(C)C5CC[C@]4(C)[C@@H]3[C@@H]2C)[C@@H](O)[C@H]1OC1OC(C)C(O)C(O)C1O` (stereo partly specified) was run?
A: 3.55 µM (active)

Q: With `CCN1C(C)(C)CC(Oc2ccc(C(=O)Nc3ccc(NC(=O)Nc4cc(C(C)(C)C)on4)cc3)nc2)CC1(C)C` as the compound, how does the Potency read?
A: inactive

Q: How did the Potency turn out when `O=C(Nc1nc2cc(C(F)(F)F)cc(NC3CC3)n2n1)c1cccnc1` was run?
A: 7.94 µM (active)

Q: With `O=C(CN1C2=NCCN2c2ccccc21)c1ccc(-c2ccccc2)cc1` as the compound, how does the Potency read?
A: inactive

Q: For `CC(=O)OC(C)(C)/C=C/C(=O)C(C)(O)C1C(O)CC2(C)C3CC=C(C(C)(C)C(=O)O)C(CC(=O)O)C3(C)C(=O)CC12C` (stereo unspecified), which Potency is on record?
A: inactive

Q: `CC(=O)NC(C)c1cnc(-c2cnc(Oc3ccc(OC(C)C)cc3)s2)s1` (stereo unspecified) was tested. Which Potency did it give?
A: inactive

Q: How did the Potency turn out when `CCC(CC)C(c1ccc(Nc2nc3ccccc3s2)cc1)n1cncn1` (stereo unspecified) was run?
A: 22.4 µM (active)

Q: With `COc1cc(C[C@H]2C(=O)OC[C@@H]2Cc2ccc(OC)c(OC)c2)ccc1O` as the compound, how does the Potency read?
A: inactive

Q: With `Nc1nc(Cl)nc2c1ncn2C1OC(CO)C(O)C1F` (stereo unspecified) as the compound, how does the Potency read?
A: 0.398 µM (active)

Q: Which Potency does the source give for `CNS(=O)(=O)c1ccccc1Nc1nc(Nc2ccc(N3CCN(C)CC3)cc2OC)ncc1Br` here?
A: 12.6 µM (active)

Q: Which Potency does the source give for `COc1cc(/C=C/C(=O)NCCn2c(C(F)(F)F)cc3ccccc32)cc(OC)c1OC` here?
A: inactive

Q: `CN(C)CCn1cc(-c2ccc(F)cc2)c(-n2cccc2)n1` was tested. Which Potency did it give?
A: inactive

Q: With `N#Cc1ccc(O[C@@H]2c3ccccc3C[C@H]2N2CCC[C@@H](N)C2)c(Cl)c1` as the compound, how does the Potency read?
A: inactive

Q: With `CCn1c(=O)c(-c2ccc(Cl)cc2Cl)cc2cnc(Nc3ccc(N4CCNCC4)c(F)c3)nc21` as the compound, how does the Potency read?
A: inactive

Q: With `NC(N)=NC(=O)c1cnn(-c2cccc3ncccc23)c1C1CC1` as the compound, how does the Potency read?
A: inactive

Q: `CN1CCN(c2ccc(OC(F)(F)F)c(Nc3ncc4c(n3)-c3c(c(C(N)=O)nn3CCO)CC4)c2)CC1` was tested. Which Potency did it give?
A: 0.316 µM (active)

Q: With `Cc1cc(-c2cnc(N)c3c(-c4ccc5scnc5c4)csc23)n(C)n1` as the compound, how does the Potency read?
A: inactive

Q: With `C=C1C(=O)O[C@@H]2C3C(=C(C)[C@@H](O)[C@@H](OC(=O)/C(=C/C)COC(C)=O)[C@@H]12)C(=O)[C@H]1O[C@@]31C` (stereo partly specified) as the compound, how does the Potency read?
A: 12.6 µM (active)
